From PubChem BioAssay (Tox21) come the findings set out here.

A number with no mark means an inactive call. Records with an inconclusive call do not appear. Calls of active or inactive are those of the source. Unless noted, calls come from the whole dose curve; as a rule, active = well fitted curve in the direction sought with a large enough effect in the repeat runs; inconclusive = weak or mixed curves; inactive = no such curve, though single readings can be large; an effect the other way counts as inactive or inconclusive.

The target of assay [1] is Thyrotropin receptor (Homo sapiens) (UniProt P16473). In words: qHTS assay to identify small molecule antagonists of the thyroid stimulating hormone receptor (TSHR) signaling pathway (AID 1259385; calls by dose curve; note: nearly all actives have a fitted effect of over 20% in size). The method in brief:
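TSHR-HEK293 cells (800/well) plated 18 h, then compounds with Ro20-1724 and TSH at 1.5 ng/mL final, 30 min at room temperature. cAMP quantified by HTRF (cAMP-d2/anti-cAMP-cryptate, 1 h); 15 concentrations in triplicate.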

Assay [2] in a line: qHTS assay to identify small molecule agonists of the estrogen receptor alpha (ER-alpha) signaling pathway in the presence of an antagonist - cell viability counter screen (AID 1259386).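 Note: series mostly up to about 92 µM; cells exposed to compounds for 22 h at 37 °C before the viability read; nearly all actives have a fitted effect of over 30% in size.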 In a few lines:
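Cytotoxicity was measured in parallel with the ERE-luciferase agonist screen, in the same wells. The cells were VM7Luc4E2, which endogenously express ER-alpha, and treatment was with compounds plus 10.0nM ICI-182,780 for 22hr.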

Assay [3] concerns the target Progesterone receptor (Homo sapiens) (UniProt P06401). In words: qHTS assay to identify small molecule agonists of the progesterone receptor (PR) signaling pathway (AID 1346784; calls by dose curve; note: nearly all actives have a fitted effect of over 30% in size; note: potency is the fitted concentration of half-maximal effect). The method in brief: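 The screen uses PR-UAS-bla HEK 293T cells in charcoal-stripped serum (2%). Compounds are applied for 16 hr at 37C after a 6 hr pre-incubation, and reporter activity is detected with a FRET beta-lactamase substrate after 2 hr at room temperature.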
In general terms: In qHTS, concentration-response curves come from the screen itself.

A short description of assay [4]: qHTS assay to identify small molecule antagonists of the progesterone receptor (PR) signaling pathway - cell viability counter screen (AID 1346798). Note: series mostly up to about 92 µM; nearly all actives have a fitted effect of over 50% in size. The method in brief: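 Viability was determined by ATP-based luminescence (CellTiter-Glo) in PR-UAS-bla HEK293T cells cultured in 2% charcoal-stripped serum and incubated 16 hr with compounds under R5020 stimulation.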

A short description of assay [5]: qHTS assay to identify small molecule antagonists of the TGF-beta/Smad signaling pathway - cell viability counter screen (AID 1346824). Note: nearly all actives have a fitted effect of over 50% in size. The method in brief:
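SBE-bla HEK 293T cells, incubated overnight, then compound plus 0.25 ng/mL TGF-beta1 (stock added) for 5 hr at 37 C. Viability was read in the same wells by CellTiter-Glo luminescence after 30 min at room temperature.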

Assay [6] is described as follows: qHTS assay to identify small molecule agonists of the TGF-beta/Smad signaling pathway - cell viability counter screen (AID 1346829). Note: top concentration of the series differs between compounds; nearly all actives have a fitted effect of over 45% in size. The method in brief:
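CellTiter-Glo luminescence readout; SBE-bla HEK 293T cells, overnight plating, compound 5 hr at 37 C/5% CO2, then bla substrate 2 hr RT, then CellTiter-Glo 30 min RT.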

The nature of assay [7]: qHTS assay to identify small molecule agonists of the TGF-beta/Smad signaling pathway (AID 1346859; active = well fitted activation curve with a large enough effect in the signal ratio in the repeat runs, not every such curve was filed as active; the % refers to the signal ratio; note: series mostly up to about 77 µM). The method in brief: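 Dual-wavelength fluorescence (460/530 nm emission) quantified beta-lactamase expression under the Smad binding element in HEK 293T cells following 5 hr compound treatment at 37 C.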
Assay [8] deals with Thyrotropin-releasing hormone receptor (Homo sapiens) (UniProt P34981). In words: qHTS assay to identify small molecule antagonists of the thyrotropin-releasing hormone receptor (TRHR) signaling pathway (AID 1346877; active = well fitted inhibition curve with a large enough effect in the repeat runs, not every such curve was filed as active; note: series mostly up to about 51 µM). The method in brief: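 Antagonism is measured as suppression of the calcium response to 1 nM TRH in TRHR-HEK293 cells that have been dye-loaded for 2 h at 37 °C after overnight plating. Each compound is tested at 15 concentrations in triplicate.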
Thyrotropin-releasing hormone receptor (Homo sapiens), sequence (P34981 whole entry, looked up): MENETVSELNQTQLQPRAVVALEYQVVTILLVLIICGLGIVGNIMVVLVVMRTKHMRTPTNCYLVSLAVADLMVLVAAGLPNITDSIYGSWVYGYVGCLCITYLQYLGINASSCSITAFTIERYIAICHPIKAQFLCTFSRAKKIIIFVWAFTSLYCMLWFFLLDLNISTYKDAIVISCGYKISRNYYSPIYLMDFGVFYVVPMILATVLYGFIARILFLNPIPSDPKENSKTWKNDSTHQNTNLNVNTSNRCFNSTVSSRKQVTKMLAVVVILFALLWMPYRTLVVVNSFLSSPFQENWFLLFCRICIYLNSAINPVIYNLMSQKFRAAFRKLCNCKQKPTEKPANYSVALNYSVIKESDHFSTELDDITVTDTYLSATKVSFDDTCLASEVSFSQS

For assay [9] the target is unchanged. In words: qHTS assay to identify small molecule agonists of the thyrotropin-releasing hormone receptor (TRHR) signaling pathway (AID 1346891; calls by dose curve;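 note: HEK293 cells expressing TRHR with calcium dye readout; series mostly up to about 58 µM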). In a few lines:
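Kinetic fluorescence (3 min, 1 s intervals) reported intracellular calcium after compound transfer onto TRHR-Hek293 cells pre-loaded with dye for 2 h at 37 °C.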

The nature of assay [10]: Human pregnane X receptor (PXR) small molecule agonists, qHTS cell viability counter screen (AID 1346977). Note: nearly all actives have a fitted effect of over 50% in size. The method in brief:
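HepG2 cells stably carrying the PXR-Luc reporter are cultured with 5% charcoal-stripped FBS and treated with compounds for 24hr. CellTiter-Fluor is added at 23hr and fluorescence is read after 1hr.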

The nature of assay [11]: Caspase-3/7 induction in HepG2 cells by small molecules, qHTS assay (AID 1346978). Note: nearly all actives have a fitted effect of over 15% in size. The method in brief: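 Wild-type HepG2 cells, 2,000/well, settled 5 hr at 37 C and 5% CO2, then compound-treated for 17 hr; caspase-3/7 activity read by luminescent Caspase-Glo 3/7 after 30 min at room temperature.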
A short description of assay [12]: Caspase-3/7 induction in CHO-K1 cells by small molecules, qHTS cell viability counter screen (AID 1346979). Note: nearly all actives have a fitted effect of over 35% in size. The method in brief: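 Seeding: 1,500 CHO-K1 cells/well. Rest: 5hr, 37C. Treatment: compounds in DMSO, 16hr. Read: CellTiter-Fluor, 1hr, fluorescence.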
Assay [13] is described as follows: Caspase-3/7 induction in CHO-K1 cells by small molecules, qHTS assay (AID 1346980). Note: nearly all actives have a fitted effect of over 15% in size. In a few lines: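 Wild-type CHO-K1 cells exposed to compounds for 17hr at 37 C, 5% CO2. Caspase-3/7 activity then measured by Caspase-Glo 3/7 luminescence after 30min at room temperature.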
Assay [14] can be described thus: Caspase-3/7 induction in HepG2 cells by small molecules, qHTS cell viability counter screen (AID 1346981). Note: series mostly up to about 92 µM; nearly all actives have a fitted effect of over 30% in size. In a few lines:
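Cell viability is measured as a cytotoxicity counter screen alongside the Caspase-Glo 3/7 readout in identical wells. Wild-type HepG2 cells are treated with test compounds for 16 hr at 37 C before CellTiter-Fluor addition and a 1-hr incubation.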

Assay [15] addresses Nuclear receptor subfamily 1 group I member 2 (Homo sapiens) (UniProt O75469). In words: Human pregnane X receptor (PXR) small molecule agonists, qHTS assay (AID 1346982). Note: nearly all actives have a fitted effect of over 35% in size. Note: potency is the fitted concentration of half-maximal effect. The method in brief: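 Cells: HepG2 stably carrying PXR-Luc. Medium held 5% charcoal-stripped FBS. Compounds in DMSO added after 5 hr plating, incubated 24 hr, then luminescence quantified with ONE-Glo.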

For assay [16], the target named is Progesterone receptor (Homo sapiens) (UniProt P06401). Briefly: qHTS assay to identify small molecule antagonists of the progesterone receptor (PR) signaling pathway (AID 1346795; active = well fitted inhibition curve with a large enough effect in the signal ratio in the repeat runs, not every such curve was filed as active; the % refers to the signal ratio). In a few lines: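 After 6 hr plating at 37C in 2% stripped-serum medium, PR-UAS-bla HEK293T cells got compounds, then 1 nM R5020. Sixteen hours later, LiveBLAzer substrate was applied for 2 hr at room temperature and fluorescence was recorded.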
Progesterone receptor (Homo sapiens), sequence (P06401 whole entry, looked up): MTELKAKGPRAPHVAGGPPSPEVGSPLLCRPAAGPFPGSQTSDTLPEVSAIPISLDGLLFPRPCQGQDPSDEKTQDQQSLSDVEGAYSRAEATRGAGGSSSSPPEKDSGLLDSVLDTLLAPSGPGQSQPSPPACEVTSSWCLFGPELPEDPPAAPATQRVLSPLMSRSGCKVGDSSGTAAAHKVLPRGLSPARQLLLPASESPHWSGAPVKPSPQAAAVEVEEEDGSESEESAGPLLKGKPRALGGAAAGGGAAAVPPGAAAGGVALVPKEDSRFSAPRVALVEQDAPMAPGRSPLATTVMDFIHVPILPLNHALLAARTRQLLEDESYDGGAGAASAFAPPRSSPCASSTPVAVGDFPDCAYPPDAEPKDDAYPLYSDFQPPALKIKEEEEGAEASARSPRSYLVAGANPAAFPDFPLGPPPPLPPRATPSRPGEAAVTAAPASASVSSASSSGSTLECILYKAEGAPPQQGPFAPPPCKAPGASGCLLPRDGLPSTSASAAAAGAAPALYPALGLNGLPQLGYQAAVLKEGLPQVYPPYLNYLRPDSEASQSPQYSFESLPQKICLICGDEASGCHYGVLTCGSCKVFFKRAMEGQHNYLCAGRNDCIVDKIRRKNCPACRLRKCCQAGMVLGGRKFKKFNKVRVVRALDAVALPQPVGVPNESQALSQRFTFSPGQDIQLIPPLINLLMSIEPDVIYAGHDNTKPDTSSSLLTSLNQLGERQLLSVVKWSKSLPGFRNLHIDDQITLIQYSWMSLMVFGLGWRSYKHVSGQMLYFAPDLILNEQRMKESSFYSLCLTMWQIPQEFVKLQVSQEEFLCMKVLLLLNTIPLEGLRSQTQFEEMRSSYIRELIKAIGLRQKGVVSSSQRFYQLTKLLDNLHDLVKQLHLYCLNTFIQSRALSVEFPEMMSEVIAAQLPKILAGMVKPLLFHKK

Assay [17] can be described thus: qHTS assay to identify small molecule agonists of the progesterone receptor (PR) signaling pathway - cell viability counter screen (AID 1346799; calls by dose curve; note: nearly all actives have a fitted effect of over 45% in size). The method in brief:
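Viability was scored by ATP luminescence (CellTiter-Glo, 30 min, room temperature) in the same wells used for the reporter readout, after 16 hr compound exposure of PR-UAS-bla HEK293T cells.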

Assay [18] concerns the target Nuclear receptor subfamily 1 group I member 2 (Rattus norvegicus) (UniProt Q9R1A7). In words: Rat pregnane X receptor (rPXR) activation by small molecules, qHTS assay (AID 1346983). Note: nearly all actives have a fitted effect of over 20% in size. The note with it: rPXR luciferase reporter cells, One-Glo luminescence, 24 h; max activation: stronger effect = higher value. The method in brief: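 Cell-based rPXR activation assay: rPXR cells, 2,000 per well, rested 5hr at 37 C, then exposed to compounds in DMSO for 24 hr at 37 C. Luciferase activity read by One-Glo luminescence after 30 min at room temperature.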

Assay [19] concerns the target Nuclear receptor subfamily 1 group I member 2 (Homo sapiens) (UniProt O75469). Briefly: CYP3A4 induction through human pregnane X receptor (PXR) by small molecules, qHTS assay (AID 1346984). Note: nearly all actives have a fitted effect of over 40% in size. The method in brief:
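Quantitative HTS in DPX-2 cells, i.e. HepG2 transfected with PXR response element and CYP3A4-promoter luciferase. Compounds in DMSO incubated 24hr at 37C; then P450-Glo CYP3A4 substrate, 3uM final, 3hr; One-Glo luminescence.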
% is set by controls: 0 for no effect and ±100 for the full control effect.

Nuclear receptor subfamily 1 group I member 2 (Homo sapiens), sequence (O75469 whole entry, looked up): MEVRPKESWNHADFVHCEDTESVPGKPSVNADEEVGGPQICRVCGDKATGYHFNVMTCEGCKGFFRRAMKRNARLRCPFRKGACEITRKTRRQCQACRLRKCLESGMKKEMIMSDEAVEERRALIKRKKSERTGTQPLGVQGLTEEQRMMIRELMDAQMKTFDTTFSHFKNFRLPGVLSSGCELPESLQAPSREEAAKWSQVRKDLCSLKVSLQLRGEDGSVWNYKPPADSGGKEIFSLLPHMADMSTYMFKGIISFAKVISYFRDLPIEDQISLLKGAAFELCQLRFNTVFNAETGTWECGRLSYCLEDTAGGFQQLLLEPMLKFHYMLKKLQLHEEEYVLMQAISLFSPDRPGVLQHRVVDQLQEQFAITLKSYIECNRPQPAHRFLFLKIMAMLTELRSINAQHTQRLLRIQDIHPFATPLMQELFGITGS
Thyrotropin receptor (Homo sapiens), sequence (P16473 whole entry, looked up): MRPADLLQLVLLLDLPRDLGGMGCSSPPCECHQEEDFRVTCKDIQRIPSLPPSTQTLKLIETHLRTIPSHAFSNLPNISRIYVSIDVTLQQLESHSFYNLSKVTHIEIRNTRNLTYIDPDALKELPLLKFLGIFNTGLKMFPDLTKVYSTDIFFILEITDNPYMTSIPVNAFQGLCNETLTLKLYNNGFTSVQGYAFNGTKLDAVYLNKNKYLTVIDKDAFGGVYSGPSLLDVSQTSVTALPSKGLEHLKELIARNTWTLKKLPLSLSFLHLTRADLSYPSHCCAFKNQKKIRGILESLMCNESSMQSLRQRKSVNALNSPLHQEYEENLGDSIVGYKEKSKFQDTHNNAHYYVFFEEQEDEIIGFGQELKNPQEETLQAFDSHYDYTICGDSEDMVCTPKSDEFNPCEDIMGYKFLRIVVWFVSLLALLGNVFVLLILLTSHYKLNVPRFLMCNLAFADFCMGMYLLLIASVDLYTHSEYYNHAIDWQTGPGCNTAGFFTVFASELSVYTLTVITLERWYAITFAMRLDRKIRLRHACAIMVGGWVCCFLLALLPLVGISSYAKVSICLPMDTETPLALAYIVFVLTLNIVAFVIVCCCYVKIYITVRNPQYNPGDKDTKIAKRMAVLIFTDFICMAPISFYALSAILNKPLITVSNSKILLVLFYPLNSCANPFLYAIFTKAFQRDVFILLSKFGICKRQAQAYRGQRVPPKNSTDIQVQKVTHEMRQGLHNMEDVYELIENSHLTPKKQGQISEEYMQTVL
Nuclear receptor subfamily 1 group I member 2 (Rattus norvegicus), sequence (Q9R1A7 whole entry, looked up): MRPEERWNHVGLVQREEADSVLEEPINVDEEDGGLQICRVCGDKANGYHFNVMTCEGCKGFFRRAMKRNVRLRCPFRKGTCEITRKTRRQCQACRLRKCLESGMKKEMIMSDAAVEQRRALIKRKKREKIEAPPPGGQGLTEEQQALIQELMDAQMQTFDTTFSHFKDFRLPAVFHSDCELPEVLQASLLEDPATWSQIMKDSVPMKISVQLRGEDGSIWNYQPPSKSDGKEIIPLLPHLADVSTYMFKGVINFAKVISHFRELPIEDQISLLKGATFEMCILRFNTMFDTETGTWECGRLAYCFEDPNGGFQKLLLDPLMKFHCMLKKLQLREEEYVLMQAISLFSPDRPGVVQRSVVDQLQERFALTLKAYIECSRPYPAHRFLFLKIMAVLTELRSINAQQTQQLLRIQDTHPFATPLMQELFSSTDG

In the case of `C=C(C)C1CC=C(C)C(O)C1` (stereo not drawn), the Potency result in [1], in [4], in assay [10] and in assay [12] was “inactive” throughout. Further, the result in assay [2], in [5], in [6], in assay [7], in [8] and in [9] was inactive. Besides, the compound was classed as inactive in [11], in assay [13] and in assay [14]. The Potency was 17.3 µM (active) in assay [3] and 48.8 µM (active) in [15].
With `CCCCCCCCCCCCCCCCCCOCC(O)CO` (stereo not drawn), the Potency entry in assay [1], in [3], in assay [16], in assay [4], in assay [17] and in assay [10] was “inactive” throughout. Besides, the Potency result in [15] and in [19] was “inactive” throughout. For the same compound, the call in assay [5], in assay [6], in assay [7], in assay [11], in [13] and in assay [14] was inactive. Besides, the max activation in assay [18] is 3.52%.
On to `N[C@@H](CS)C(=O)O`, for which the Potency result in [1], in assay [3], in [17], in [10], in [12] and in [15] was “inactive” in each case. For the same compound, the result in assay [2], in assay [5], in assay [6], in assay [7], in assay [11] and in assay [13] was inactive. Besides, the outcome in [14] was inactive.
With `COCCOC(=O)CC#N`, the Potency entry in assay [1], in assay [3], in [16], in assay [4], in assay [17] and in assay [10] was “inactive” throughout. Moreover, the Potency entry in [12] and in assay [15] was “inactive” throughout. The compound was classed as inactive in [5], in assay [6], in [7], in assay [8], in [9] and in assay [11]. Further, the result in [13] and in assay [14] was inactive.
On to `Cc1ncc(CSSCc2cnc(C)c(O)c2CO)c(CO)c1O`, for which the Potency entry in [1], in [3], in [16], in [4], in assay [17] and in assay [10] was “inactive” throughout. The Potency result in assay [12], in [15] and in assay [19] was “inactive” throughout. In addition, the compound was called inactive in assay [5], in assay [6], in assay [7], in [8], in assay [9] and in [11]. For the same compound, the compound was classed as inactive in assay [13] and in assay [14]. Further, in [18], the max activation was -2.5%.
Regarding `OCC(CO)(CO)COCC(CO)(CO)CO`, the Potency entry in assay [1], in assay [3], in [16], in [4], in [17] and in assay [10] was “inactive” throughout. Besides, the Potency entry in assay [12] and in assay [15] was “inactive” each time. For the same compound, the compound was classed as inactive in assay [6], in assay [7], in assay [8], in assay [9], in assay [11] and in assay [13]. The compound was called inactive in assay [14].
As for `OCc1ccccn1`, the Potency result in [1], in assay [3], in [16], in assay [4], in assay [17] and in [10] was “inactive” in each case. The Potency result in assay [15] and in assay [19] was “inactive” throughout. The compound was classed as inactive in assay [5], in assay [6], in [7], in assay [11], in assay [13] and in assay [14]. The max activation in assay [18] is -1.13%.
Turning to `CCCCCCC(=O)OCC`, the Potency result in assay [1], in assay [3], in assay [16], in [4], in [17] and in assay [10] was “inactive” in each case. In addition, the Potency entry in [12] and in assay [15] was “inactive” throughout. Also, the call in [5], in [6], in assay [7], in [8], in [9] and in assay [11] was inactive. Also, the call in assay [13] and in [14] was inactive.
